DAT uptake mod: modulates human dopamine transporter uptake under cocaine | Q01959 | 1.3% of 110,000 active | B-score at 10 µM | LLC-PK1 hDAT cells, [14C]-dopamine uptake with cocaine IC80; actives deviate in either direction;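 active means Z score or B-score, a plate-position-corrected score, falls beyond the plate's 99.7% confidence bounds, in either direction; inactive means both scores lie inside the 99.7% bounds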
CYP2C19 activ: increases human CYP2C19 enzyme activity; P33261; recombinant CYP2C19, luciferin-H EGE luminescence; active compounds read high; 0 = fully inhibited enzyme, 1 = untreated enzyme; activation factor at 5 µM; 96,000 tested, under 10 active;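 active means activation factor of at least 2 at 5 µM in the primary screen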
Target sequence (P33261 whole entry, looked up): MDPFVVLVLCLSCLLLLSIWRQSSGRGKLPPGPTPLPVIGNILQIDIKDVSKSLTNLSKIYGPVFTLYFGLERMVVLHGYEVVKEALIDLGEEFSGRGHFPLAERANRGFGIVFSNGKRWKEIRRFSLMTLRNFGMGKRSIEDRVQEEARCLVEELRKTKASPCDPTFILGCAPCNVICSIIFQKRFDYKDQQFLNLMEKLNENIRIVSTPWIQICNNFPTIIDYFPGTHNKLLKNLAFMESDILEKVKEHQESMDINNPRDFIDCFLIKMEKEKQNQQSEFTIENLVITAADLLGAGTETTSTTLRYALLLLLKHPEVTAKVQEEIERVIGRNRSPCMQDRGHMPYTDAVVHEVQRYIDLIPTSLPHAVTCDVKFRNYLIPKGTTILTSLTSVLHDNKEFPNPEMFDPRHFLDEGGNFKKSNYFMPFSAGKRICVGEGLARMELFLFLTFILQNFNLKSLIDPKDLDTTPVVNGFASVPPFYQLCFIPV
CYP2C9 inhib: blocks human cytochrome P450 2C9; P11712; 20% of 96,000 active; AID 777; CYP2C9 Supersomes, luciferin-H conversion, luminescence; inhibition, % at 5 µM;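 active means blocking of liver enzyme CYP2C9 beyond about 50% at 5 µM, limit read from the data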
CYP2C9 activ: activators of human CYP2C9; recombinant CYP2C9, luciferin-H conversion, luminescence; active compounds read high; factor 1 = untreated enzyme, 0 = blocked; P11712; activation factor at 5 µM; 1.4% of 96,000 active;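 active means activation factor of 2 or more for CYP2C9 at a 5 µM dose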
CYP2C19 inh: inhibitors of human CYP2C19; AID 778; CYP2C19 Supersomes, luciferin-H EGE luminescence, 30 min; 21% of 96,000 active; inhibition, % at 5 µM;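 active means CYP2C19 inhibition above a set limit at 5 µM in the primary screen, cut at about 50% in these data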
D1 allo mod: D1 dopamine receptor (human) allosteric modulation. P21728. HEK293 D1, CRE-luciferase, dopamine EC30 potentiation; actives deviate in either direction. B-score at 10 µM. 5.9% of 58,000 active. AID 641;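 active means luminescence count or its row- and column-corrected plate score outside the 99.7% band of the plate's sample wells, on either side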
A number is an active result; i = inactive; nt = no result shown. The list is not random: actives were taken first. Their share in the collection is about 28%.

SMILES	DAT uptake mod	CYP2C19 activ	CYP2C9 inhib	CYP2C9 activ	CYP2C19 inh	D1 allo mod
CN1C(=O)c2ccccc2C(C(=O)NCC2CCCO2)C1c1c[nH]c2ccccc12 (configuration not stated)	i	i	i	i	i	nt
Oc1ccc(Br)cc1CN1CCCCCCC1	i	i	i	i	57	i
COCCNC(=O)CN(CCc1ccccc1)S(=O)(=O)c1ccc(OC)cc1	i	i	i	i	60	nt
CCOC(=O)N1CCC(Nc2c(NCCCN(C)Cc3ccccc3)c(=O)c2=O)CC1	i	i	i	i	i	i
CCn1c(=O)cc(O)c2c(=O)n(C)c(=O)n(C)c21	i	i	i	i	i	i
O=C(C1COc2ccccc2O1)N1CCOCC1 (configuration not stated)	i	i	i	i	i	i
CCOc1cc(N2CCOCC2)c(OCC)cc1NC(=O)c1ccc(=O)n(Cc2ccccc2)n1	nt	i	i	i	i	i
CC(C)Sc1nc2c(cnn2-c2ccc(F)cc2)c(=O)[nH]1	i	i	i	i	i	nt
Brc1ccccc1OCCCCCN1CCCC1	i	i	i	i	i	nt
C=CCNC(=O)c1onc(CSc2cc(C)ccc2C)c1C(=O)O	i	i	76.8	i	i	nt
COc1ccccc1-n1c(CNC(=O)COc2ccccc2)n[nH]c1=S	i	i	i	i	i	i
O=C1NC(c2cccs2)Nc2sc3c(c21)CCCC3 (configuration not stated)	2.8	i	60	i	i	i
CCOC(=O)C1CCCN(CCC(=O)Nc2ccc3c(c2)CCC3)C1 (configuration not stated)	i	i	i	i	i	i
CC1=C(C#N)c2nc(N)c(C#N)c(C)c2/C1=C\c1ccccc1	nt	nt	nt	nt	nt	i
C=CCNC(=O)c1cccn1-c1ccsc1C(=O)OC	i	i	i	i	i	nt
Cc1cc(C)n(Cc2ccc(NC(=O)c3c([N+](=O)[O-])c(C)nn3C)cc2)n1	i	i	i	i	i	nt
O=C(c1cccs1)N(Cc1cccc(Cl)c1)C1CCS(=O)(=O)C1 (configuration not stated)	i	i	i	i	i	i
CC1CCN(S(=O)(=O)c2cccc(-c3csc(-c4cccnc4)n3)c2)CC1	i	i	79	i	85	nt
COc1ccc(C(=O)COc2ccccc2N2C(=O)C3C4C=CC(C4)C3C2=O)cc1 (configuration not stated)	i	i	i	i	i	nt
O=C(O)c1cc(S(=O)(=O)Nc2ccccc2C(=O)O)ccc1O	i	i	i	i	i	i
NS(=O)(=O)c1ccc(CCNC(=O)C2CCCCC2)cc1	i	i	i	i	i	nt
O=C(CSc1nnc(-c2ccc(Cl)s2)o1)N1CCCc2ccccc21	i	i	i	i	i	-2.65
CCN1C(=O)[C@@H]2[C@H](C1=O)[C@@H]1CC(C(=O)OC)=C[C@@H](C(=O)OC)C3C1=C(C(=O)C3(CC)CC)[C@@H]2C (some centres not stated)	i	nt	nt	nt	nt	nt
COc1cccc(CNC(=O)C2CCN(S(=O)(=O)c3cnc[nH]3)CC2)c1	i	i	76	i	i	i
Cc1cccc(NC(=O)C2NC(=O)CC2c2ccccc2)c1C (configuration not stated)	i	i	i	i	58.3	nt
SMILES	DAT uptake mod	CYP2C19 activ	CYP2C9 inhib	CYP2C9 activ	CYP2C19 inh	D1 allo mod
O=C(COc1ccc(-n2cnnn2)cc1)NC(=O)NCc1ccccc1	i	i	i	i	i	-4.4
O=C(NCCCN1CCN(c2ccccc2F)CC1)C1CCC(=O)N1C1CCCC1 (configuration not stated)	i	nt	nt	nt	nt	i
CCOC(=O)c1cc2c(=O)n3ccccc3nc2n(CCOC)c1=NC(=O)c1ccncc1	i	i	i	i	i	i
COc1ccc2c(c1)SCCC2=O	i	i	i	i	i	nt
CC(C)C[C@H](NC(=O)OC(C)(C)C)C(=O)N/N=C/c1ccc2nccnc2c1	i	i	i	i	i	nt
Cc1c(CCO)c(=O)n(-c2ccccc2)n1S(=O)(=O)c1c(Cl)cc(Cl)cc1Cl	i	i	i	i	57	nt
CCCCC1=CC2=CC(=O)C(C)(OC(=O)CC)C(=O)C2=CN1Cc1ccccc1 (configuration not stated)	i	nt	nt	nt	nt	nt
Cc1cccc(N2CCN(C(=O)C(Cc3ccccc3)n3cccc3)CC2)c1C (configuration not stated)	i	i	i	i	i	nt
Cc1cc2c(=O)n(Cc3ccco3)c(SCC(=O)N3CCCc4ccccc43)nc2s1	i	i	90	i	i	i
O=C(c1ccccc1F)N(Cc1ccc(F)cc1)C1CCS(=O)(=O)C1 (configuration not stated)	i	i	i	i	83	i
CN1C(=O)C2(N=c3ccccc3=N2)c2ccccc21	i	i	80.0	i	i	nt
Cc1cc2ncn(C(=O)N3CCOCC3)c2cc1C	i	i	i	i	i	i
O=C(Nc1cccn(Cc2c(Cl)cccc2Cl)c1=O)c1ccc(Cl)cc1Cl	i	i	56	i	65	nt
Cc1ccccc1-c1ccc(C(=O)NCc2ccccc2)o1	i	nt	nt	nt	nt	nt
C(=N\n1cnnc1)/c1ccc(OC2CSC2)cc1	i	i	85	i	93	i
CCC(C(=O)NC1CCCCC1)n1c(SCc2ccccc2F)nc2ccncc21 (configuration not stated)	i	nt	nt	nt	nt	nt
COc1ccc(CNC(=O)CN2C(=O)C(C)N(c3ccc(C)cc3)C2=O)cc1 (configuration not stated)	nt	i	78	i	94	nt
CCC(=O)c1ccc(N2CCN(C(=O)Cc3ccccc3)CC2)c(F)c1	i	i	95.4	i	78.1	i
Cc1ccc(-c2cn3c(=O)cc(C)[nH]c3n2)cc1	i	i	i	i	i	nt
CN(C)c1ccc(N/C=C/C(=O)c2ccccc2)cc1	i	i	73.1	i	98.7	-4.44
CC(C)COn1c(=S)[nH]c2ccccc2c1=O	i	i	i	i	58.9	nt
Cc1nc2sc(C(c3ccccc3)N3CCN(CCO)CC3)c(O)n2n1 (configuration not stated)	i	nt	nt	nt	nt	i
Cc1cc(C)n(Cc2ccc(C(=O)O)cc2)n1	i	i	i	i	i	nt
Cc1[nH]n2c(=O)cc(Cc3ccccc3)nc2c1C#N	i	i	77	i	i	i
COc1ccc(S(=O)(=O)Cc2ccc(C(=O)N3CCN(c4ccccc4F)CC3)o2)cc1	i	i	88.7	i	i	i
SMILES	DAT uptake mod	CYP2C19 activ	CYP2C9 inhib	CYP2C9 activ	CYP2C19 inh	D1 allo mod
COc1ccc(C(=O)Nn2c(SCc3ccc([N+](=O)[O-])cc3)nc3ccccc3c2=O)cc1	i	i	84	i	i	nt
O=C(CSc1nc(N2CCCCC2)nc(N2CCCCC2)n1)NC1CCCCC1	nt	nt	nt	nt	nt	i
O=C(NC(C(=O)c1ccccc1)n1c(=O)cc[nH]c1=S)c1ccccc1 (configuration not stated)	i	nt	nt	nt	nt	nt
O=C(NCc1ccccc1)c1ccc2c(c1)OCCO2	i	i	i	i	85	i
O=C(CCCOc1ccccc1)N1CCN(c2ccccc2)CC1	i	i	78	i	62	nt
Cn1nnnc1SCC(=O)N1CCN(c2cccc(Cl)c2)CC1	i	i	i	i	72	i
COc1ccccc1-c1cc(C(=O)N/N=C/c2sccc2C)c2ccccc2n1	i	i	75	i	i	nt
